# Rows were chosen to be rich in hits. Some 11% of all compounds tested hit in one or more screens of this group.
# USP17 inh = human USP17-like deubiquitinase inhibition. A8MUK1. purified USP17, Ub-rhodamine cleavage fluorescence, 3 h. inhibition, % at 50 µM. 6.5% of 47,000 active
# USP28 inh = blocks human USP28 ubiquitin-rhodamine cleavage. Q96RU2. AID 1645857. 3% of 47,000 active. inhibition, % at 25 µM. purified USP28, Ub-rhodamine cleavage fluorescence, 30 min
# USP30 inh = human USP30 deubiquitinase inhibition; Q70CQ3; purified USP30, Ub-rhodamine cleavage fluorescence; inhibition, % at 25 µM; 5.3% of 47,000 active
# Hits are given with their value; 0 = inactive; - = not tested or not shown. Rule as the data show it: active = inhibition above about 30%; inactive = the rest.
SMILES,USP17 inh,USP28 inh,USP30 inh
COc1cccc(N2CCN(C(=O)C3CCN(c4nc(NC(C)=O)ns4)CC3)CC2)c1,69,0,0
O=C(c1cccc(F)c1)N1C[C@@H]2OCCN(c3ncccn3)[C@@H]2C1,0,0,0
CCOC(=O)c1ccc(NC(=O)C2CCN(c3nccc4sccc34)CC2)cc1,0,0,0
CS(=O)(=O)c1cc(Cl)ccc1CN1CCC(c2nc(-c3ccncc3)no2)CC1,0,0,0
COc1ccccc1-c1nnc(NC(=O)CC(C)C)s1,0,0,0
COc1ccc(C(C)=O)cc1COC(=O)c1ccc2c(c1)S(=O)(=O)N=C1CCCCCN12,45,0,38
CCN1CC[C@@]2(C(=O)Nc3ccccc3)CCN(C(=O)c3ccccc3)CC[C@@H]12,0,0,0
COc1ccc(NS(=O)(=O)c2ccc(OC)c(NC(=O)c3ccc(OC)cc3)c2)cc1,0,0,0
CN1CCN(CCNC(=O)c2ccc3c(c2)nc2n3CCN(C3CCCCC3)C2=O)CC1,0,0,0
COCCN1C(=O)c2ccccc2C(C(=O)Nc2nc3ccccc3s2)C12CCCCC2 (centres undefined),0,0,0
CN(CCc1ccccc1)C(=O)c1cccc(-c2ccc(CC3CCCNC3=O)cc2)c1 (centres undefined),0,0,0
COc1ccccc1NC(=O)NCc1nnnn1-c1ccccc1,0,0,32
O=C(c1ccco1)N1CCC2(CC1)CCN(c1cncnc1)C2=O,0,0,0
COc1cccc(S(=O)(=O)N2CCc3nc4ccccc4n3CC2)c1,0,0,0
CCOc1cccc2nnc(NC(=O)Nc3ccc(F)cc3)n12,0,0,0
CC(C)CN1C[C@@]23CN(C(=O)c4ccncc4)C[C@@H](C[C@@H]2S1(=O)=O)O3,0,0,0
CCCc1noc(-c2ccc(-n3ncc(C(=O)N4CCCCC4)c3C)nc2)n1,0,0,37.6
CC1CCc2c(cnc3c(C(=O)NCCN4CCN(C)CC4)cnn23)C1 (centres undefined),0,0,0
COc1ccc(CN2C(=O)C3C(C(=O)Nc4ccc(F)cc4)C4(C)C=CC3(O4)C2C(=O)NC2CCCCC2)cc1 (centres undefined),0,0,0
CC(Oc1ccc(Cl)cc1)C(=O)OCC(=O)Nc1ccc2[nH]c(=O)[nH]c2c1 (centres undefined),0,0,0
COc1ccc(C)cc1N(C)C(=O)c1noc2c1CCc1sccc1-2,0,0,30
COc1ccc(C(=O)Nc2ccc3c(c2)OCCCO3)cn1,0,32,0
CN1[C@@H](CCC(=O)NCc2ccc(F)cc2)CNC(=O)[C@@H]2[C@H]1CCN2C1CCOCC1,0,0,0
COc1cccc2cccc(O)c12,85,0,0
COc1cccc(C(=O)Nc2ccc3nc(N4CCN(c5ncccn5)CC4)cc(C)c3c2)c1OC,59,0,85
SMILES,USP17 inh,USP28 inh,USP30 inh
CCOc1ccccc1C(=O)Nc1ccc(-c2nccs2)cc1,0,0,31
O=S1(=O)CCC(S(=O)(=O)Nc2cccc(C(F)(F)F)c2)C1 (centres undefined),0,0,0
Cc1ccc(C)c(N(C)C(=O)c2nn(C)c3c2CSc2ccccc2-3)c1,-,0,39.2
Cc1ccc(-c2cc3c(=O)n(Cc4noc(CN5CCCCC5)n4)ccn3n2)cc1C,0,0,0
Cc1nc(Nc2ccc(Cl)cn2)sc1C(=O)NCc1ccccn1,0,0,0
COc1cc(C2c3[nH]c4ccccc4c3C[C@@H]3C(=O)N(Cc4ccco4)CC(=O)N23)cc(OC)c1OC (some centres undefined),0,0,0
Cc1cc(C)cc(C(=O)N2CCCn3c(CN4CCCCC4)nnc3C2)c1,0,0,0
CCOCCCNc1cc(C(C)C)nc2nc(-c3cccnc3)nn12,0,0,0
O=c1c2cnc3nc(-c4cccnc4)nn3c2ccn1CCc1ccccc1,51,0,0
Cc1cc(C)nc(N2CCC(N(Cc3ccco3)C(=O)c3ccc(S(C)(=O)=O)cc3)CC2)n1,0,0,0
O=C(Nc1ccccc1)N1CCC(CCOc2ccccc2)CC1,0,0,0
CC(C)Cn1c(=O)c2nscc2n(CC(=O)NCc2ccccc2)c1=O,0,0,0
CN1CCN(C2(CNC(=O)COc3ccccc3[N+](=O)[O-])CCCCC2)CC1,0,0,0
Cc1ccccc1CSCC(=O)Nc1ccc2[nH]c(=O)[nH]c2c1,45,32,42
O=S(=O)(c1ccccc1)N1CCc2nc3ccccc3n2CC1,0,0,0
COc1cccc(N2CCN(c3ccc4nnc(CCC(=O)N5CCc6ccccc6C5)n4n3)CC2)c1,72,39,48
O=C(COc1ccc(C(=O)OCc2csc(-c3ccccc3)n2)cc1)Nc1cccc(C(F)(F)F)c1,31,0,33
O=C(O)c1cccc(C(=O)CC[C@@H]2O[C@H](n3cnc4c(=O)[nH]cnc43)[C@@H](O)[C@H]2O)c1,0,0,0
